# An excerpt weighted towards active compounds, which were near 3% of everything screened.
# esBAF inh: blocks esBAF chromatin remodeling in mouse ES cells. 350,000 tested, 2% active. Bmi1-luciferase knock-in reporter, 24 h; 100% = twice the neutral-well signal. reporter increase, % at 12.5 µM. AID 602393; in the data active means activation above about 40%; inconclusive means no clear call, values can overlap the other calls;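 further: 0% = median of the plate's neutral control wells and 100% = double that signal; a rise in the Bmi1 reporter signal indicates esBAF inhibition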
# N-glyco inh: N-linked glycosylation inhibition. D54 ERlucT glycosylation luciferase reporter, 24 h; percent of 100 nM tunicamycin response. reporter increase, % at 12.5 µM. 360,000 tested, 0.23% active;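 active means mean luciferase reporter signal, scaled so untreated is 0 and the glycosylation-blocking control 100, at or above a set limit in every replicate; inconclusive means mean reaches the limit but not every replicate does; inactive means mean below the limit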;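 further: luciferase carries N-glycosylation sites so blocking glycosylation raises the light; 0% = median of neutral control wells and 100% = median of 100 nM tunicamycin wells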
# PfHsp90 yeast 2: inhibits growth of yeast expressing Plasmodium falciparum Hsp90. S. cerevisiae expressing PfHsp90, BacTiter-Glo ATP, 48 h; yeast lacking PDR1 and PDR3 efflux regulators. inhibition, % at 9.4 µM. 310,000 tested, 0.32% active. AID 504621;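 active means every replicate shows inhibition above about 80%, whatever the replicate mean, limit read from the data; inconclusive means mean inhibition reaches the set limit but some replicate falls short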;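 further: 0% = DMSO neutral controls and 100% = 20 µM radicicol positive controls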
# Wnt bcat act: Wnt/beta-catenin pathway activation; Wnt/beta-catenin reporter cell assay, activator, plate reader; activation, % at 9.35 µM; 300,000 tested, 1.2% active; in the data active means activation above about 30%, passing the limit was not always enough; inconclusive means no clear call, values can overlap the other calls;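 further: 0% = neutral control wells and 100% = positive control wells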
# Vif imaging: inhibitors of HIV Vif | inhibition, % at 7.49 µM | AID 602346 | HEK293T cells, Vif self-association by quenched fluorescence, imaging, 24 h | 340,000 tested, 0.35% active; in the data active means inhibition above about 50%, passing the limit was not always enough; inconclusive means no clear call, values can overlap the other calls; inactive means below about 31%
# MITF act: activators of MITF-driven TRPM1 promoter activity in SK-MEL-5 cells. activation, % at 12.5 µM. 300,000 tested, 0.75% active. SK-MEL-5 TRPM1-promoter luciferase, 24 h; % of positive control, neutral wells = 0. AID 588334;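 active means mean activation of at least 80% with every replicate also reaching 80%; inconclusive means mean reaches 80% but some replicate falls short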;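 further: 0% = neutral control wells and 100% = parthenolide positive control wells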
# An asterisk follows results filed as active; ? = inconclusive; / = no result given.
SMILES,esBAF inh,N-glyco inh,PfHsp90 yeast 2,Wnt bcat act,Vif imaging,MITF act
Cc1ccccc1-c1cc2nc(NCCc3ccncc3)n(C)c(=O)c2s1,11,-3,/,-1,-6,/
COc1ccc2c(c1)CC/C(=C\c1ccc(C)o1)C2=O,40,-4,-31,16,-4,87*
Cc1ccc(S(=O)(=O)N(C)CC(=O)Nc2cc(C)ccn2)cc1,66*,-4,/,38*,7,7
CC1=C(C(=O)Nc2ccc(CC(=O)NCc3ccc(OC(C)C)cc3)cc2)SCCO1,46*,22,5,-7,0,6
CC1(C(=O)Nc2ccc3c(c2)OCO3)Cc2c(-c3cccc(C(F)(F)F)c3)ccnc2O1 (stereo not drawn),4,5,/,0,23,/
Cc1nn(-c2nc3ccccc3s2)c(C)c1Oc1ccccc1O,45*,-18,-4,/,/,77
CN(C)C(=O)c1ccc(NC(=O)COC(=O)/C=C/c2cccs2)cc1,0,1,/,-3,/,-2
CCOC(=O)c1sc(=NC(=O)c2ccco2)n(C)c1C,/,0,-5,0,0,21
CCOc1ccc(N(C(=O)c2ccc3c(c2)OCO3)C2C=CS(=O)(=O)C2)cc1 (stereo not drawn),0,2,-14,1,3,12
COc1ccc2cc(C(=O)C3CCCN(Cc4cnc(N5CCOCC5)s4)C3)ccc2c1 (stereo not drawn),0,-4,18,-1,-11,-5
COc1ccc(S(=O)(=O)NCCC(=O)N2CCCC2)cc1N(C)S(C)(=O)=O,-11,2,12,2,-4,7
CCCCN(C)C(=O)c1cc2cc3cc(OC)ccc3nc2o1,/,-2,2,44*,-3,68
COC(=O)c1cccc(NC(=S)N2CCOCC2)c1,-6,2,14,0,-20,-2
CCC(=O)OC1(C)C(=O)C2=COC(c3ccc(OC)cc3)=CC2=C(Br)C1=O (stereo not drawn),?,3,113*,3,-6,21
Cc1ccc(-c2noc(-c3ccccc3C(=O)N3CCN(C)CC3)n2)cc1,64*,-2,-7,-4,-4,/
Cc1cccc(C)c1NC(=O)CN1C(=O)C2CC=CCC2C1=O (stereo not drawn),-5,0,7,0,-2,1
OCc1c(OCc2cccc(F)c2)ccc2ccccc12,63*,-3,16,7,2,32
O=C(CSc1ncccn1)NC(=O)NCc1ccco1,-6,0,15,36*,-6,-12
Cc1cc(NC(=O)c2cc(C)on2)no1,1,-1,/,/,2,0
COc1ccc(-c2oc3ccccc3c(=O)c2OC(C)=O)cc1,75*,-2,3,-4,0,46
CCOC(=O)C/C(=N\Nc1ncnc2ccccc12)c1ccccc1,43*,0,15,27,-38,41
C=CCn1c2[n+](c3ccccc3c1=O)CCCCC2,/,2,2,-1,4,-18
COc1cc(OC)cc(C(=O)NC(C(=O)Nc2ccc3c(c2)OCCO3)C(C)C)c1 (stereo not drawn),-13,-1,8,0,-1,14
c1ccc(Cc2nnc(-c3ccccc3)o2)cc1,49*,-4,11,56*,-3,/
CN1C(=O)S/C(=C/c2ccc(OCc3cccc(C(=O)O)c3)cc2)C1=O,-25,-6,14,45*,13,-18
SMILES,esBAF inh,N-glyco inh,PfHsp90 yeast 2,Wnt bcat act,Vif imaging,MITF act
C=CCNc1nc2c(c(=O)n(C)c(=O)n2C)n1CC,-12,1,3,4,4,/
Cc1cc2ncn(C(=O)N3CCC(C)CC3)c2cc1C,54*,-2,-17,/,-5,48
O=C(NC(=S)Nc1cc(-c2nc3ccccc3[nH]2)ccc1Cl)c1ccc2c(c1)OCO2,15,-10,-19,26,-18,-53
CCOC(=O)C1=C(C)NC2=C(C(=O)CC(C)(C)C2)C1c1cccc(C)n1 (stereo not drawn),-8,-1,29,-2,6,0
CO[C@@H]1CN(C)C(=O)c2ccc(NC(C)=O)cc2OC[C@H](C)N(Cc2cccnc2)C[C@@H]1C,3,/,/,/,/,/
COc1cccc(NC(=O)Nc2cccnc2)c1,19,-2,13,1,-4,22
COc1cccc(C#CC2=CC(=O)CC(C)(C)C2)c1,134*,-4,/,-2,1,/
CO[C@@H]1CN(C)C(=O)c2ccc(NC(=O)Nc3ccccc3Cl)cc2OC[C@H](C)NC[C@H]1C,-6,/,/,/,/,/
Cc1ccc(NC(=O)c2ccc(Cl)cc2[N+](=O)[O-])nc1,/,31*,4,0,1,-6
C[C@@H](NC(=O)c1ncn2c1c(=O)[nH]c1ccc(Br)cc12)c1ccccc1,7,33*,/,-2,/,/
Cc1cc(C)n(-c2ccc(C(=O)Nc3ccc4c(c3)OCCO4)cc2)n1,56*,-3,3,/,-20,70
O=C1C(CN2CCCC2)CCCC1CN1CCCC1 (stereo not drawn),/,-2,-5,-4,-13,/
Cc1ccccc1C(=O)c1cccn1CC(=O)NCc1ccc(Cl)cc1,16,1,9,-1,10,-1
Cc1cc(C)c2c(CN3CCN(Cc4ccccc4)CC3)cc(=O)oc2c1,-1,2,3,-1,104*,9
C[C@@H]1CN([C@H](C)CO)C(=O)c2cccc(NC(=O)c3ccc(-c4nccs4)cc3)c2O[C@@H]1CN(C)Cc1ccc(-c2ccccc2)cc1,2,/,/,/,/,/
O=C(Nc1nccs1)c1ccc(-c2ccc(Cl)cc2)o1,/,-6,-12,52*,-1,109*
O=C(CNC(=O)c1cccs1)Nc1ccc2c(c1)OCCO2,-7,-11,/,31*,-5,47
CCOC(=O)CC1=NN(c2ccccc2)C(=O)C1,/,0,15,-1,-6,-4
COc1ccccc1-c1csc(C(NC(C)=O)c2ccccc2)n1 (stereo not drawn),1,42*,/,0,6,/
Cc1onc(-c2ccccc2Cl)c1C(=O)N1CCN(C)CC1,-11,1,4,-1,51*,-9
COc1cccc(NC(=S)NC(=O)/C=C/c2ccco2)c1,3,6,-5,10,102*,2
Cc1ccccc1NC(=S)c1ccc2ccccc2n1,70*,5,-9,26,0,29
COc1ccc(NC(=O)c2cccc(S(=O)(=O)N3CCc4ccccc43)c2)c(OC)c1,3,1,/,-3,-2,/
Cc1ccc(S(=O)(=O)c2ccc([N+](=O)[O-])o2)cc1,/,-19,21,-6,90*,-96
N/C(=N\OC(=O)c1ccc(Cl)c(Cl)c1)c1cccnc1,52*,3,1,/,/,28

# Compound activity deposited in PubChem BioAssay by Broad Institute.
